Assay outcomes from PubChem.
In the library only some 2.2% were active in any assay of this set; here they are far more common.
Platelet DG rel: inhibitors of platelet dense granule secretion, primary screen, cell-based, MLPCN, human platelets. 0.22% of 300,000 active. human platelet-rich plasma, SFLLRN dense granule ATP release, luminescence. AID 1663, 2009. inhibition, %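 (compounds screened at 7.5 µM in platelet-rich plasma)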;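 active means mean replicate score, as percent of positive control, at or above 50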
CHT allo act: CHT positive allosteric modulators, primary screen, cell-based, membrane potential dye, choline EC20 | 0.49% of 310,000 active | B-score at 10 µM | CHT-expressing cells; active compounds read high; LV-AA mutant CHT in HEK293 cells | High affinity choline transporter 1 (Homo sapiens), Q9GZV3;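 active means initial fluorescence not abnormally high and integrated response B-score, plate-corrected, over 3 SD above library mean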
Target sequence (Q9GZV3 whole entry, looked up): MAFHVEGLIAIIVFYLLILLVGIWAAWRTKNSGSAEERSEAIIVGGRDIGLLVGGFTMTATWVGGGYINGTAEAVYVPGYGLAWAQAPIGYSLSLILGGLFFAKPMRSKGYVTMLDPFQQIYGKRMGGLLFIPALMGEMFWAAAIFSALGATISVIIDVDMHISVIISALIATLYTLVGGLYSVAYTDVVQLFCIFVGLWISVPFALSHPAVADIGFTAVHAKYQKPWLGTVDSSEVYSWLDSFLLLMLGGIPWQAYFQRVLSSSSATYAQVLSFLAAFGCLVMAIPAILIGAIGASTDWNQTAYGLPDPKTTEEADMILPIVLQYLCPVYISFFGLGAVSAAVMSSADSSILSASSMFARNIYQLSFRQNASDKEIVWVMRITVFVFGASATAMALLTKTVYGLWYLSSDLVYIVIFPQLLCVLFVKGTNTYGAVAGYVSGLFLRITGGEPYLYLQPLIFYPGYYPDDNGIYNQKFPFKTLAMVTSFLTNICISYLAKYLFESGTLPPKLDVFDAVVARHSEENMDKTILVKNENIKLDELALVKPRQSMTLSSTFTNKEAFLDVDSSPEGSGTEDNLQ
AI-2 QS mod: Vibrio harveyi AI-2 quorum sensing modulators, primary screen, JMH597 strain, luminescence/OD600 ratio. Vibrio harveyi JMH597 AI-2 luminescence/OD600 ratio, 9 h; active compounds read low; strain lacks LuxN and CqsS sensors; 0 = neutral-control median. activity change, % at 7.5 µM. 0.4% of 300,000 active. AID 2094, 2009; in the data active means activity change below about -75%, passing the limit was not always enough;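 further: luminescence divided by OD600 gain over 9 h not by final OD600 alone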
HIF act: HIF pathway transcriptional activators, primary screen, cell-based, U2OS HRE-luciferase, luminescence | activation, % at 7.5 µM (by protocol) | AID 1910, 2009 | 0.32% of 300,000 active | U2OS HRE-luciferase reporter; normalized: DMSO 0%, desferrioxamine 100%;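 active means mean activation of at least 10% of the iron chelator positive control signal, with at least half of replicates also reaching 10%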
VLA-4 inh: inhibition in human VLA-4 binding assay, primary screen, VLA-4 allosteric modulator project, MLPCN library, flow cytometry, VLA-4 expressing cells; ligand binding flow cytometry; inhibition, % (about 7 µM as worked out from the volumes in the protocol); 0.2% of 330,000 active; in the data active means inhibition above about 50%
CHT inh: inhibitors of human choline transporter CHT | CHT-expressing cells, membrane potential dye, choline response; active compounds read low | AID 488975, 2010 | 0.86% of 310,000 active | B-score at 10 µM;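 active means B-score over 3 SD under the library average, and starting fluorescence ratio not unusually high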;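 further: choline stimulus applied at its EC90 after an EC20 pre-addition; B-score computed on integrated fluorescence ratio after choline addition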
Of the large screens only hits and unclear results are named; the others gave an inactive call.

C=CCSc1nc2sc3c(c2c(=O)n1-c1ccc(C)cc1)CCN(C)C3	none
CCc1ccc(C(=O)OCC(=O)N(CCOC)c2c(N)n(Cc3ccccc3)c(=O)[nH]c2=O)cc1	none
Cc1c(C(=O)c2no[n+]([O-])c2C(=O)c2cnn(C)c2C)cnn1C	CHT inh -5.9
Cc1ccc2c(c1)COc1c3ccc(C(=O)NCC4CC4)cc3nn1-2	none
O=C(CSc1nnc2c(n1)[nH]c1ccc(F)cc12)Nc1ccccc1F	none
CN(C(=O)COC(=O)c1cc(S(=O)(=O)N2CCOCC2)ccc1Cl)C1CCS(=O)(=O)C1 (centres undefined)	none
Cc1cc(NC(=O)CN2C(=O)NC3(CCCCCC3)C2=O)no1	none
CC(C)(CO)NCC(O)COc1ccc2c(c1)CCC2 (centres undefined)	Platelet DG rel 51
COC(=O)CS(=O)(=O)c1cccc2cccnc12	none
CN(C)CCCNCCCNC(=O)/C(=N\O)c1ccccc1	none (no result: AI-2 QS mod)
Nc1ccc2nc(-c3ccccc3)sc2c1	Platelet DG rel 64.0
O=c1c2ccccc2nc(N/N=C/c2c(O)ccc3ccccc23)n1O	HIF act 15
CC(=C/c1ccccc1)/C=N/NC(=O)c1nnn(-c2nonc2N)c1CN1CCC(C)CC1	none
COc1ccc(NC(=S)NCCN2CCOCC2)c(OC)c1	none
O=C(NCc1ccccc1CN1CCCC1)c1cc2ccccc2o1	none (no result: Platelet DG rel, CHT allo act, AI-2 QS mod, HIF act, CHT inh)
CCc1ccc(S(=O)(=O)/N=C2\C=C(Nc3ccc(C(=O)O)cc3)C(=O)c3ccccc32)cc1	CHT inh -7.2
CCOC(=O)C1=C(Nc2ccc(Cl)cc2)OCC1=O	none
COc1ccc(C)cc1S(=O)(=O)NNc1nc(C)cc(C)n1	none (no result: Platelet DG rel, CHT allo act, AI-2 QS mod, HIF act, CHT inh)
CNc1nc(-c2ccccn2)nnc1-c1ccccc1	HIF act 14.0
O=C(NCCCN1CCOCC1)C(=O)N/N=C/c1cccc2ccccc12	none
COc1cccc(/C=N/NC(=O)c2c(C)nc3ccc(Br)cn23)c1O	HIF act 32
COc1cc2ccccc2cc1C(=O)Nc1ccc(C)cc1	HIF act 11
CC1CCN(c2nc(-c3ccncc3)nc3ccccc23)CC1	none
COc1ccc(-c2[nH]n(-c3ccc([N+](=O)[O-])cc3)c(=O)c2C=NCCN2CCNCC2)cc1	CHT allo act 9.3
O=C(C1CCN(Cc2ccc(F)cc2)CC1)N(CCO)Cc1ccccc1	none
COc1cccc(/C=N/NC(=O)CSc2ccccc2C)c1O	HIF act 12
CN1CCN(c2ccc([N+](=O)[O-])cc2C(=O)N2CCCCC2)CC1	none
CCCOc1ccc(CNC(=O)c2ccc3c(c2)N(CC)CCS3)cc1	Platelet DG rel 96
CC(C)OCCCn1c(=N)c(C(N)=S)cc2c(=O)n3ccccc3nc21	CHT allo act 6.6
Cc1ccc2nc(SCC(=O)NCc3ccc(F)cc3)nc(=O)n2c1	none
O=C(Nc1nc(-c2ccccn2)cs1)c1cccc(-n2cnnn2)c1	HIF act 19.6
COc1ccccc1C(CCNCc1ccc(N(C)C)cc1)c1ccc(OC(C)C)cc1 (centres undefined)	CHT allo act 8.7
CCCc1cc(-c2nc(N)ncc2-c2ccc3c(c2)OCCCO3)c(O)cc1OC	Platelet DG rel 69.6
Cc1ccc(Cl)c(OCC(=O)Nc2ccccc2C(=O)NC2CC2)c1	Platelet DG rel 53
COc1cccc2sc(Nc3nnc(-c4cccs4)o3)nc12	AI-2 QS mod -165
Cc1cc(SCC(=O)N/N=C/c2ccc(O)cc2O)c(C)cc1Br	HIF act 39.0
CN(CC(=O)NCCc1ccc(S(N)(=O)=O)cc1)CC(=O)Nc1ccccc1C(F)(F)F	none (no result: Platelet DG rel, CHT allo act, AI-2 QS mod, HIF act, CHT inh)
O=C(CCSc1nc2ccccc2s1)N/N=C/c1c(O)ccc2ccccc12	HIF act 11
CC1=Nc2cc(C(=O)NCc3ccco3)ccc2Sc2ccc(C)cc21	AI-2 QS mod -98
Cc1cc(NCCCn2ccnc2)n2nc(C)c(-c3ccc(Cl)cc3)c2n1	CHT inh -5.1
COc1ccccc1-c1cc(C(F)(F)F)nc(S(=O)(=O)CCCC(=O)N2CCOCC2)n1	HIF act 15, CHT inh -5.1
Cc1[nH]n(-c2ccccc2)c(=O)c1C(c1ccc(O)c([N+](=O)[O-])c1)c1c(C)[nH]n(-c2ccccc2)c1=O	CHT inh -6.1
COc1ccc(C(CC(=O)Nc2ccccc2OC)n2cccc2)cc1 (centres undefined)	HIF act 152
CCOc1ccc(-n2ccc(=O)c(C(=O)Nc3ccc(S(=O)(=O)Nc4nccs4)cc3)n2)cc1	none
COc1cc(/C=C2/C(=O)NN(c3ccc(F)cc3)C2=O)cc(Cl)c1O	CHT inh -4.9
CCN(C[C@H]1N[C@@](CC)(C(=O)OC)[C@H]2C(=O)N(Cc3ccccc3)C(=O)[C@@H]12)S(=O)(=O)c1ccc(F)cc1	none (no result: Platelet DG rel, CHT allo act, AI-2 QS mod, HIF act, CHT inh)
O=C(NC(=S)NNC(=O)c1cnccn1)c1ccc(F)cc1	AI-2 QS mod -89
COc1ccc(CCNC(=O)c2nnn(CC(=O)Nc3c(C)cc(C)cc3C)c2N)cc1OC	HIF act 107
COc1ccc(C2c3c(-c4cc(Cl)c(C)cc4O)n[nH]c3C(=O)N2Cc2cccnc2)cc1OC (centres undefined)	Platelet DG rel 72
Cc1ccc(NC(=O)CCSc2ccccc2)c(C)c1	none
COc1cc2c(cc1OC)C(c1ccc(-c3ccccc3Cl)o1)=NCC2	CHT allo act 6.6 (no result: HIF act, VLA-4 inh)
Cc1ccc(S(=O)(=O)NCC(=O)OCCOc2ccc(Br)cc2)cc1	none (no result: Platelet DG rel, CHT allo act, AI-2 QS mod, HIF act, CHT inh)
CC(=O)n1cc(-c2ccncc2)c2ccccc21	CHT allo act 6.5
COc1ccc(C(C(=O)NC2CCCC2)N(C(=O)c2ccco2)c2ccccc2C(C)=O)cc1OC (centres undefined)	none
CC(C)(C)c1n[nH]c(=S)n(/N=C/c2cccs2)c1=O	AI-2 QS mod -77
CCOC(=O)c1c(N)sc(C(=O)Nc2ccc3c(c2)OCO3)c1C	Platelet DG rel 56
Cc1cc(SCC(=O)N/N=C/c2ccccc2C(=O)O)c(C)cc1Br	HIF act 21.2
CC(=O)N1CCN(C(=S)NCc2ccccc2)CC1	VLA-4 inh 54
COc1ccc(CNC(=O)CN(C(=O)CCC(=O)Nc2nccs2)c2ccc(C)cc2)cc1	none
COc1cccc(C(=O)Nc2nnc(C3CCCO3)s2)c1 (centres undefined)	AI-2 QS mod -78
Cc1ccc(N2C(=O)CC(N3CCN/C3=C3\CC/C(=C\c4ccccc4)C3=O)C2=O)cc1 (centres undefined)	none
O=C1c2cccnc2C(=O)N1Cc1ccc(Cl)cc1	none
CCOC(=O)C(NC(C)=O)(N1CCOCC1)C(F)(F)F (centres undefined)	HIF act 49.5
COc1ccc(NC(=O)CCS(=O)(=O)c2ccc3c(c2)CCN3C(C)=O)cc1	HIF act 10
